Data reported in PubChem BioAssay AID1159580 (chemical genetic matrix, 2015).
Several values for one entry are separate records, joined by “and”; a condition that tells them apart may be missing. Equal entries are not always repeated. The campaign covered roughly 5,500 compounds. About 2,000 (36%) were called active. Another 18% or so got no clear call; they are omitted. Rule as the data show it: active = normalized growth mostly below about 0.91 (no sharp cut-off); inconclusive = no clear call, values can overlap the other calls; inactive = mostly above about 0.92. This is one part of the list.

Test: chemical genetic growth profiling, strain panel (AID 1159580);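 also: tested at 20 µM; growth read once vehicle control cultures reached saturation at 30 °C; 1 = growth at the plate median or of vehicle wells; lower values mean less growth of the strain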
Settings: S. cerevisiae deletion strains, growth OD

Measured: normalized growth

CCC(=O)O[C@]1(C(=O)CCl)[C@@H](C)CC2C3CCC4=CC(=O)C=C[C@]4(C)[C@@]3(F)[C@@H](O)C[C@@]21C (stereo not given in full)
inactive: locus YAL013W, strain DEP1, active compounds read low 0.976 | locus YAL021C, strain ccr4, active compounds read low 1.02 | locus YAL026C, strain drs2, active compounds read low 1.02 | locus YAL030W, strain snc1, active compounds read low 1.02 | locus YBL061C, strain skt5, active compounds read low 1.03 | locus YBR009C, strain hhf1, active compounds read low 1.01 | locus YBR021W, strain FUR4, active compounds read low 0.968 | locus YBR023C, strain chs3, active compounds read low 1.02 | locus YBR171W, strain sec66, active compounds read low 1.03 | locus YBR229C, strain ROT2, active compounds read low 0.986 | locus YBR231C, strain swc5, active compounds read low 1.02 | locus YBR279W, strain paf1, active compounds read low 1 | locus YCL011C, strain gbp2, active compounds read low 1.02 | locus YCL016C, strain dcc1, active compounds read low 1.02 | locus YCL029C, strain bik1, active compounds read low 0.96 | locus YCL061C, strain MRC1, active compounds read low 1.03 | locus YCL069W, strain vba3, active compounds read low 1.02 | locus YCR088W, strain abp1, active compounds read low 1.02 | locus YDL005C, strain med2, active compounds read low 1.03 | locus YDL035C, strain GPR1, active compounds read low 0.958 | locus YDL040C, strain nat1, active compounds read low 1.03 | locus YDL074C, strain BRE1, active compounds read low 0.975 | locus YDL101C, strain DUN1, active compounds read low 0.989 | locus YDL134C, strain PPH21, active compounds read low 0.981 | locus YDL185W, strain tfp1, active compounds read low 0.949 | locus YDL192W, strain arf1, active compounds read low 0.982 | locus YDR001C, strain nth1, active compounds read low 1.02 | locus YDR069C, strain doa4, active compounds read low 1.03 | locus YDR101C, strain arx1, active compounds read low 1.01 | locus YDR137W, strain rgp1, active compounds read low 0.99 | locus YDR150W, strain NUM1, active compounds read low 0.975 | locus YDR159W, strain sac3, active compounds read low 1.02 | locus YDR162C, strain NBP2, active compounds read low 0.953 | locus YDR195W, strain ref2 1.02 | locus YDR297W, strain sur2, active compounds read low 1.01 | locus YDR318W, strain mcm21, active compounds read low 0.988 | locus YDR334W, strain swr1, active compounds read low 1.01 | locus YDR335W, strain msn5, active compounds read low 1.02 | locus YDR388W, active compounds read low 0.987 | locus YDR392W, strain spt3, active compounds read low 1.03 | locus YDR502C, strain sam2, active compounds read low 0.963 | locus YEL003W, strain gim4, active compounds read low 1.01 | locus YEL037C, strain rad23, active compounds read low 1.02 | locus YEL061C, strain CIN8 (second series), active compounds read low 1.02 | locus YEL061C, strain CIN8, active compounds read low 0.985 | locus YER015W, strain faa2, active compounds read low 1.01 | locus YER016W, strain bim1, active compounds read low 1.01 | locus YER110C, active compounds read low 0.971 | locus YER111C, strain swi4, active compounds read low 1.02 | locus YER155C, strain BEM2 (second series), active compounds read low 1.07 | locus YER155C, strain BEM2, active compounds read low 0.987 | locus YER167W, strain BCK2, active compounds read low 0.986 | locus YFR010W, strain ubp6, active compounds read low 1.02 | locus YGL078C, strain dbp3, active compounds read low 0.978 | locus YGL086W, strain mad1, active compounds read low 0.973 | locus YGL167C, strain pmr1, active compounds read low 1.03 | locus YGL173C, strain kem1, active compounds read low 1.05 | locus YGL227W, strain vid30, active compounds read low 1.04 | locus YGL240W, strain doc1, active compounds read low 1.02 | locus YGL248W, strain PDE1, active compounds read low 1.02 | locus YGL253W, strain hxk2, active compounds read low 1 | locus YGR078C, strain PAC10, active compounds read low 0.999 | locus YGR135W, strain pre9, active compounds read low 0.974 | locus YGR229C, strain SMI1, active compounds read low 0.971 | locus YGR252W, strain gcn5, active compounds read low 1.04 | locus YHR013C, strain ard1, active compounds read low 1.03 | locus YHR027C, strain rpn1, active compounds read low 1.01 | locus YHR030C, strain SLT2, active compounds read low 0.974 and 0.963 | locus YHR079C, strain IRE1 (second series), active compounds read low 0.98 | locus YHR079C, strain IRE1, active compounds read low 0.957 | locus YHR094C, strain hxt1, active compounds read low 0.972 | locus YHR129C, strain ARP1, active compounds read low 0.993 | locus YHR142W, strain chs7, active compounds read low 1.01 | locus YHR200W, strain rpn10, active compounds read low 0.977 | locus YIL066C, strain RNR3, active compounds read low 0.985 | locus YIL073C, strain SPO22, active compounds read low 0.876 | locus YIL125W, strain kgd1, active compounds read low 0.985 | locus YIR030C, strain dcg1, active compounds read low 0.985 | locus YJL092W, strain hpr5, active compounds read low 1.02 | locus YJL095W, strain BCK1 (second series), active compounds read low 1.03 | locus YJL095W, strain BCK1, active compounds read low 1.05 and 0.971 | locus YJL115W, strain asf1, active compounds read low 1.04 | locus YJL129C, strain trk1, active compounds read low 1.01 | locus YJL134W, strain LCB3, active compounds read low 0.981 | locus YJL154C, strain vps35, active compounds read low 1.01 | locus YJL164C, strain tpk1, active compounds read low 1.03 | locus YJL166W, strain qcr8, active compounds read low 1.03 | locus YJL168C, strain set2, active compounds read low 1 | locus YJL187C, strain SWE1 (second series), active compounds read low 1 | locus YJL187C, strain SWE1, active compounds read low 1.02
